# According to the supplement of paper PMC4466140:
# Assays:
# Experiment in all cases: SPOT peptide array binding signal intensity (averaged, normalized) (arbitrary units (background-subtracted, floor 0; scale differs between SH3 domains)); higher = stronger binding of the SH3 domain to the peptide
# [1] = target: AgAbp1
# Method in brief: (§1)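 To measure binding, SH3 domains from four yeast species were fused to GST, expressed in E. coli BL21(DE3) and purified on glutathione Sepharose. Each domain was incubated at 10 μg/ml overnight at 4°C on cellulose membranes with synthetic 15-mer peptides whose cysteines were replaced by serines. Anti-GST antibody, an HRP anti-mouse secondary and luminol were used for detection, and images were quantified with Genespotter. Reported binding signal is normalized, background-subtracted spot intensity averaged over replicates, in arbitrary units that differ between domains.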
# [2] = target: AgBbc1
# Method in brief: as §1
# [3] = target: AgBem1-D1
# Method in brief: as §1
# [4] = target: AgBzz1-D1
# Method in brief: as §1
# [5] = target: AgBzz1-D2
# Method in brief: as §1
# [6] = target: AgCyk3
# Method in brief: as §1
# [7] = target: AgFus1
# Method in brief: as §1
# [8] = target: AgHof1
# Method in brief: as §1
# [9] = target: AgHse1
# Method in brief: as §1
# [10] = target: AgLsb1
# Method in brief: as §1
# [11] = target: AgLsb4
# Method in brief: as §1
# [12] = target: AgMyo5
# Method in brief: as §1
# [13] = target: AgNbp2
# Method in brief: as §1
# [14] = target: AgRvs167
# Method in brief: as §1
# [15] = target: AgSho1
# Method in brief: as §1
# [16] = target: AgSla1-D1-D2
# Method in brief: as §1
# [17] = target: AgSla1-D3
# Method in brief: as §1
# [18] = target: CaAbp1-D1
# Method in brief: as §1
# [19] = target: CaAbp1-D2
# Method in brief: as §1
# [20] = target: CaBbc1
# Method in brief: as §1
# [21] = target: CaBem1-D1
# Method in brief: as §1
# [22] = target: CaBzz1-D1
# Method in brief: as §1
# [23] = target: CaBzz1-D2
# Method in brief: as §1
# [24] = target: CaCyk3
# Method in brief: as §1
# [25] = target: CaFus1
# Method in brief: as §1
# [26] = target: CaHof1
# Method in brief: as §1
# [27] = target: CaHse1
# Method in brief: as §1
# [28] = target: CaLsb1
# Method in brief: as §1
# [29] = target: CaLsb4
# Method in brief: as §1
# [30] = target: CaMyo5
# Method in brief: as §1
# [31] = target: SpBzz1-D2
# Method in brief: as §1
# [32] = target: SpCyk3
# Method in brief: as §1
# [33] = target: SpHof1
# Method in brief: as §1
# [34] = target: SpHof1-2
# Method in brief: as §1
# [35] = target: SpHof1-3
# Method in brief: as §1
# [36] = target: SpHse1
# Method in brief: as §1
# [37] = target: SpLsb1
# Method in brief: as §1
# [38] = target: SpLsb4
# Method in brief: as §1
# [39] = target: SpMyo1
# Method in brief: as §1
# [40] = target: SpNbp2
# Method in brief: as §1
# [41] = target: SpPex13
# Method in brief: as §1
# [42] = target: SpRvs167
# Method in brief: as §1
# [43] = target: SpSla1-D1-D2
# Method in brief: as §1
# [44] = target: SpSla1-D3
# Method in brief: as §1
# [45] = target: CaNbp2
# Method in brief: as §1
# [46] = target: CaRvs167
# Method in brief: as §1
# [47] = target: CaRvs167-3
# Method in brief: as §1
# [48] = target: CaSho1
# Method in brief: as §1
# [49] = target: CaSla1-D1-D2
# Method in brief: as §1
# [50] = target: CaSla1-D3
# Method in brief: as §1
# [51] = target: ScAbp1
# Method in brief: as §1
# [52] = target: ScBbc1
# Method in brief: as §1
# [53] = target: ScBem1-D1
# Method in brief: as §1
# [54] = target: ScBzz1-D1
# Method in brief: as §1
# [55] = target: ScBzz1-D2
# Method in brief: as §1
# [56] = target: ScCyk3
# Method in brief: as §1
# [57] = target: ScFus1
# Method in brief: as §1
# [58] = target: ScHof1
# Method in brief: as §1
# [59] = target: ScHse1
# Method in brief: as §1
# [60] = target: ScLsb1
# Method in brief: as §1
# [61] = target: ScLsb2
# Method in brief: as §1
# [62] = target: ScLsb3
# Method in brief: as §1
# [63] = target: ScLsb4
# Method in brief: as §1
# [64] = target: ScMyo3
# Method in brief: as §1
# [65] = target: ScMyo5
# Method in brief: as §1
# [66] = target: ScNbp2
# Method in brief: as §1
# [67] = target: ScPex13
# Method in brief: as §1
# [68] = target: ScRvs167
# Method in brief: as §1
# [69] = target: ScSho1
# Method in brief: as §1
# [70] = target: ScSla1-D1-D2
# Method in brief: as §1
# [71] = target: ScSla1-D3
# Method in brief: as §1
# [72] = target: SpAbp1-D1
# Method in brief: as §1
# [73] = target: SpBbc1
# Method in brief: as §1
# [74] = target: SpBzz1-D1
# Method in brief: as §1
binder,measurement,setting,value
KTRLRPAFIQQLWSS,SPOT peptide array binding signal intensity,[1],12
same,SPOT peptide array binding signal intensity,[2],18.8
same,SPOT peptide array binding signal intensity,[3],181
same,SPOT peptide array binding signal intensity,[4],82.5
same,SPOT peptide array binding signal intensity,[5],32.5
same,SPOT peptide array binding signal intensity,[6],1
same,SPOT peptide array binding signal intensity,[7],286
same,SPOT peptide array binding signal intensity,[8],45.5
same,SPOT peptide array binding signal intensity,[9],630
same,SPOT peptide array binding signal intensity,[10],1
same,SPOT peptide array binding signal intensity,[11],29.5
same,SPOT peptide array binding signal intensity,[12],3
same,SPOT peptide array binding signal intensity,[13],94.5
same,SPOT peptide array binding signal intensity,[14],2.83
same,SPOT peptide array binding signal intensity,[15],12
same,SPOT peptide array binding signal intensity,[16],18
same,SPOT peptide array binding signal intensity,[17],19.8
same,SPOT peptide array binding signal intensity,[18],130
same,SPOT peptide array binding signal intensity,[19],38.5
same,SPOT peptide array binding signal intensity,[20],82.5
same,SPOT peptide array binding signal intensity,[21],46
same,SPOT peptide array binding signal intensity,[22],58.5
same,SPOT peptide array binding signal intensity,[23],59
same,SPOT peptide array binding signal intensity,[24],6
same,SPOT peptide array binding signal intensity,[25],912
same,SPOT peptide array binding signal intensity,[26],2
same,SPOT peptide array binding signal intensity,[27],10.8
same,SPOT peptide array binding signal intensity,[28],0.5
same,SPOT peptide array binding signal intensity,[29],14
same,SPOT peptide array binding signal intensity,[30],4
KRRTSLFPWLHKPGI,SPOT peptide array binding signal intensity,[31],≤ 0
same,SPOT peptide array binding signal intensity,[32],3
same,SPOT peptide array binding signal intensity,[33],54
same,SPOT peptide array binding signal intensity,[34],2.75
same,SPOT peptide array binding signal intensity,[35],586
same,SPOT peptide array binding signal intensity,[36],844
same,SPOT peptide array binding signal intensity,[37],0.5
same,SPOT peptide array binding signal intensity,[38],8.5
same,SPOT peptide array binding signal intensity,[39],2.5
same,SPOT peptide array binding signal intensity,[40],418
same,SPOT peptide array binding signal intensity,[41],6.5
same,SPOT peptide array binding signal intensity,[42],≤ 0
same,SPOT peptide array binding signal intensity,[43],≤ 0
same,SPOT peptide array binding signal intensity,[44],4
RKLRTVPGVPLIHLT,SPOT peptide array binding signal intensity,[1],13
same,SPOT peptide array binding signal intensity,[2],40.8
same,SPOT peptide array binding signal intensity,[3],41
same,SPOT peptide array binding signal intensity,[4],8
same,SPOT peptide array binding signal intensity,[5],16
same,SPOT peptide array binding signal intensity,[6],0.5
same,SPOT peptide array binding signal intensity,[7],53.5
same,SPOT peptide array binding signal intensity,[8],34.5
same,SPOT peptide array binding signal intensity,[9],19.5
same,SPOT peptide array binding signal intensity,[10],2
same,SPOT peptide array binding signal intensity,[11],18
same,SPOT peptide array binding signal intensity,[12],≤ 0
same,SPOT peptide array binding signal intensity,[13],934
same,SPOT peptide array binding signal intensity,[14],2
same,SPOT peptide array binding signal intensity,[15],≤ 0
same,SPOT peptide array binding signal intensity,[16],≤ 0
same,SPOT peptide array binding signal intensity,[17],0.25
same,SPOT peptide array binding signal intensity,[18],224
same,SPOT peptide array binding signal intensity,[19],83
same,SPOT peptide array binding signal intensity,[20],171
same,SPOT peptide array binding signal intensity,[21],1
same,SPOT peptide array binding signal intensity,[22],104
same,SPOT peptide array binding signal intensity,[23],90
same,SPOT peptide array binding signal intensity,[24],17
same,SPOT peptide array binding signal intensity,[25],147
same,SPOT peptide array binding signal intensity,[26],0.5
same,SPOT peptide array binding signal intensity,[27],1.25
same,SPOT peptide array binding signal intensity,[28],≤ 0
same,SPOT peptide array binding signal intensity,[29],73
same,SPOT peptide array binding signal intensity,[30],0.25
same,SPOT peptide array binding signal intensity,[45],281
same,SPOT peptide array binding signal intensity,[46],24.3
same,SPOT peptide array binding signal intensity,[47],7.25
same,SPOT peptide array binding signal intensity,[48],3.5
same,SPOT peptide array binding signal intensity,[49],20
same,SPOT peptide array binding signal intensity,[50],≤ 0
same,SPOT peptide array binding signal intensity,[51],14
same,SPOT peptide array binding signal intensity,[52],21
same,SPOT peptide array binding signal intensity,[53],27.5
same,SPOT peptide array binding signal intensity,[54],10
same,SPOT peptide array binding signal intensity,[55],1.5
same,SPOT peptide array binding signal intensity,[56],9
same,SPOT peptide array binding signal intensity,[57],37
same,SPOT peptide array binding signal intensity,[58],1
same,SPOT peptide array binding signal intensity,[59],178
same,SPOT peptide array binding signal intensity,[60],1.5
same,SPOT peptide array binding signal intensity,[61],2
same,SPOT peptide array binding signal intensity,[62],1030
same,SPOT peptide array binding signal intensity,[63],22
same,SPOT peptide array binding signal intensity,[64],≤ 0
same,SPOT peptide array binding signal intensity,[65],2
same,SPOT peptide array binding signal intensity,[66],1190
same,SPOT peptide array binding signal intensity,[67],59.5
same,SPOT peptide array binding signal intensity,[68],1390
same,SPOT peptide array binding signal intensity,[69],110
same,SPOT peptide array binding signal intensity,[70],73
same,SPOT peptide array binding signal intensity,[71],23.5
same,SPOT peptide array binding signal intensity,[72],17.5
same,SPOT peptide array binding signal intensity,[73],≤ 0
same,SPOT peptide array binding signal intensity,[74],71.5
same,SPOT peptide array binding signal intensity,[31],≤ 0
same,SPOT peptide array binding signal intensity,[32],≤ 0
same,SPOT peptide array binding signal intensity,[33],22.8
same,SPOT peptide array binding signal intensity,[34],2
same,SPOT peptide array binding signal intensity,[35],229
same,SPOT peptide array binding signal intensity,[36],68.8
same,SPOT peptide array binding signal intensity,[37],3.25
same,SPOT peptide array binding signal intensity,[38],369
same,SPOT peptide array binding signal intensity,[39],2.75
same,SPOT peptide array binding signal intensity,[40],7.5
same,SPOT peptide array binding signal intensity,[41],≤ 0
same,SPOT peptide array binding signal intensity,[42],616
same,SPOT peptide array binding signal intensity,[43],1
same,SPOT peptide array binding signal intensity,[44],≤ 0
